These results are taken from PubChem BioAssay (NCI).

SMILES strings stand for the structures. About 83,000 compounds went through this panel and 20% of them were active in at least one assay; those are over-represented in the sample as a whole.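 Cell lines were cultured in 96-well plates, exposed to a single compound concentration, and assessed for percent growth 48 hours later.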 Calls of active or inactive are those of the source.

This test has as its system RPMI-8226 leukemia. Briefly: NCI-60 one-dose screen, 48 h (100 = growth as untreated, 0 = no growth, -100 = all killed). The following applies: 10 µM. How it is done:
Growth inhibition of the RPMI-8226 human tumor cell line is measured as a screen for anti-cancer activity. Cells are grown in 96 well plates and exposed to the test compound for 48 hours. Compounds are tested at a single concentration, which is 10^-5 M for most compounds. The reported endpoint is percent growth (GI% or GIPRCNT), where numbers from 0 - 100% represent growth inhibition, and numbers from -100% - 0 represent cell death. For example, a value of 40 represents 60% growth inhibition. A value of 0 means no net growth occurred over the course of the experiment. A value of -40 indicates 40% of cells at the beginning of the experiment died by the end of the experiment. A value of -100 means all cells are dead at the end of the experiment.
NCI-60 Human Tumor Cell Lines Screen was performed using the standard one-dose NCI protocol, which is described in more detail at https://dtp.cancer.gov/discovery_development/nci-60/default.htm.
Compounds with GIPRCNT values below 10 were considered active. Activity score was based on GIPRCNT using the following formula: […]
Score is 0 for GIPRCNT values of 100 or above, 50 for GIPRCNT values of 0, and 100 for GIPRCNT values of -100.
Take `O=C(CNc1nc(-c2ccccc2)cs1)Nc1ccc([N+](=O)[O-])cc1`: the growth was 11.7% (inactive).

Take `Nc1cc(-c2cccc(C(=O)NCc3ccc4c(c3)OCO4)c2)ccn1`: the growth is 80.6% (inactive).

Regarding `Cc1ccc(/C(CSc2nnc(-c3c[nH]c4ccccc34)n2-c2ccccc2)=N/O)cc1`, the growth was -19.1% (active).

Take `COc1ccc(-c2ccc(SCC(=O)Nc3ccc(C#N)cc3)nn2)cc1`: the growth was 91% (inactive).

As for `CC1(C)CC[C@]2(C(=O)N3CCOCC3)CC[C@]3(C)C(=CC[C@@H]4[C@@]5(C)CC[C@H](NCO)C(C)(C)[C@@H]5CC[C@]43C)[C@H]2C1`, the growth is -38.5% (active).

For the molecule `COc1ccccc1NCc1ccc(CO)n1-c1ccc(C)cc1`, the growth was 85.8% (inactive).

For the molecule `COc1ccc(N2N=C(c3ccc4c(c3)OCCO4)CC2c2cccc(NC(=O)CCCNS(=O)(=O)c3ccc(F)cc3)c2)cc1` (stereo not given), the growth was 41.2% (inactive).

On to `COc1ccc(-c2nc(S(=O)(=O)c3ccc(C)cc3)c(S(=O)(=O)CC(=O)N(C)Cc3ccccc3)o2)cc1`, for which the growth was -35.3% (active).

Turning to `CN1C(=O)/C(=C/c2ccc3ncsc3c2)NC1=NC12CC3CC(CC(O)(C3)C1)C2`, the growth is -7.67% (active).

Consider `Cc1ccc(/C=C/C(=O)c2ccc(S(=O)(=O)NCCNc3nc(Nc4ccc(F)cc4)nc(N(C)C)n3)cc2)cc1`, for which the growth is 4.72% (active).

Take `COc1ccc(/C(C)=N/N=C2C(=O)N(C)c3ccc(Br)cc32)cc1S(N)(=O)=O`: the growth was 79.3% (inactive).

With `CCN1CCN(Cc2ccc(C(=O)Nc3cccc(-c4cn(-c5ccc6oc(=O)ccc6c5)nn4)c3)cc2C(F)(F)F)CC1`, the growth was -40.7% (active).

`Cc1ccc(NCC(=O)Nn2c(COc3ccccc3)nc3ccccc3c2=O)cc1`: the growth was 85.9% (inactive).

Regarding `O=c1c2ccccc2nc(COc2ccccc2)n1/N=C/c1ccc(N2CCCC2)cc1`, the growth was 64.1% (inactive).

For `COc1ccccc1C(=O)NNC(=O)CSc1nc2c(c(=O)[nH]1)CCCC2`, the growth is 98.1% (inactive).

For the molecule `O=C1Nc2cc(Cl)ccc2/C1=C/c1cccc(OCc2ccccc2)c1`, the growth was -34.7% (active).

Regarding `COc1cc2oc(-c3cccc(C(=O)Nc4ccc(Cl)cc4)c3)cc(=O)c2c(OCCNC(=O)CNC(=O)OC(C)(C)C)c1OC`, the growth is 29.4% (inactive).

With `Cc1ccc(-c2cc(-c3cc4ccccc4nc3Cl)[nH]c(=O)n2)cc1`, the growth was -30.1% (active).

On to `O=C(CNc1nc(-c2ccccc2)cs1)Nc1ccccc1`, for which the growth was 8.69% (active).

As to `COc1ccc(C=CC(=O)c2ccc(-n3c(C)nc4c(cnn4-c4ccccc4)c3=O)cc2)cc1`, the growth was -18.8% (active).

On to `CN1CCN(c2ccc(Nc3nc(N4CCN(S(=O)(=O)c5ccc(Cl)cc5)CC4)c4sccc4n3)cc2)CC1`, for which the growth was -23.6% (active).

For the molecule `Cn1c(O)c(N=Nc2nc(-c3cc4ccccc4oc3=O)cs2)c2cc(Br)ccc21`, the growth was 96.6% (inactive).

`CN(CCF)c1ccc(/C=C/C(=O)c2ccc(N)cc2O)cc1`: the growth was 62.8% (inactive).

Regarding `C=C1CC[C@H](C(=C)C)[C@H]2C=C(C)C(=O)C3=C(C(=O)[C@@](C)(O)C3)[C@H]12`, the growth is -22.5% (active).

Take `COc1ccc(CN2[C@H](C(=O)NCc3ccc(C(=O)NO)cc3)Cc3c([nH]c4ccccc34)[C@H]2C2CC2)cc1`: the growth was 47.3% (inactive).

As to `CC1=C2C(=C[C@@](C)(CO)[C@@H]2O)/C(=N\N)[C@](C)(O)C12CC2`, the growth was 56.2% (inactive).

On to `COC1=C[C@]23CCC(=O)N2CCc2cc4c(cc2[C@@H]3[C@@H]1OC(=O)CCCC(C)C)OCO4`, for which the growth was 22.4% (inactive).

On to `O=C(CNc1nc(-c2ccccc2)cs1)Nc1cccc([N+](=O)[O-])c1`, for which the growth is -18% (active).

On to `COc1cnc2c(c1)C(=O)c1c-2n(CCCNC(C)C)c(=O)c2cc(OC)c(OC)cc12`, for which the growth was -14.8% (active).

Turning to `COc1ccc(-c2cc(-c3cc(C(=O)c4ccc(Br)cc4)n4ccc(C)cc34)nc(N)c2C#N)cc1`, the growth was 86.8% (inactive).

In the case of `COc1cc(Cn2c(C(F)(F)F)cc3c(Cl)ncnc32)ccn1`, the growth is 6.17% (active).

As to `Cc1ccn2c(C(=O)c3ccccc3)cc(-c3cc(-c4ccc(N(C)C)cc4)c(C#N)c(N)n3)c2c1`, the growth was 82.5% (inactive).

On to `O=C(Nc1ccc(OCC(=O)c2ccccc2)cc1)Nc1ccc(Cl)c(C(F)(F)F)c1`, for which the growth was 7.07% (active).

For the molecule `CN1C(=O)N(C)C2SC(N/N=C/c3ccccc3F)=NC21` (stereo not given), the growth is 90.9% (inactive).

On to `COc1ccc(C(=O)/C=C/c2cc(C(F)(F)F)cc(C(F)(F)F)c2)cc1S(N)(=O)=O`, for which the growth is 3.03% (active).

As to `OCCCNc1oc(-c2ccccc2)nc1[P+](c1ccccc1)(c1ccccc1)c1ccccc1`, the growth was 4.55% (active).

As to `Cc1ccc(-c2nc(Nc3ccccc3C(=O)O)c3ccccc3n2)cc1`, the growth is 17.1% (inactive).

In the case of `Cc1ccc(CNC(=O)Cc2ccc3c(c2)CN(C2CCC(=O)NC2=O)C3=O)cc1` (stereo not given), the growth was 30.3% (inactive).

With `CNC(=O)c1cccc(N2CCc3c2ccc(NC(=O)Nc2ccc(N4CCN(C)CC4)c(C(F)(F)F)c2)c3F)c1`, the growth was -41.1% (active).

As to `CCOc1ccc(Nc2nc3ccccc3nc2Nc2ccc(OCC)cc2)cc1`, the growth is 18.5% (inactive).
